In PubChem BioAssay (Tox21):
Records with an inconclusive call do not appear. A number with no mark means an inactive call. Unless noted, calls come from the whole dose curve.

Biological target: Vitamin D3 receptor (Homo sapiens) (UniProt P11473)
Assay: qHTS assay to identify small molecule agonists of the vitamin D receptor (VDR) signaling pathway (AID 743222)
Details: HEK293T VDR-UAS-bla, beta-lactamase FRET ratio, 16 h; series mostly up to 63.5 µM; activation: at the top concentration
Procedure, shortened: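 Cells carrying a VDR-driven beta-lactamase reporter are seeded at 2,000 per well and rested 4 h. Compounds in DMSO are added for 16 h at 37C, and FRET substrate fluorescence is measured after 2 h at room temperature.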
% is set by controls: 0 for no effect and ±100 for the full control effect.

Sequence of Vitamin D3 receptor (Homo sapiens) (P11473 whole entry, looked up): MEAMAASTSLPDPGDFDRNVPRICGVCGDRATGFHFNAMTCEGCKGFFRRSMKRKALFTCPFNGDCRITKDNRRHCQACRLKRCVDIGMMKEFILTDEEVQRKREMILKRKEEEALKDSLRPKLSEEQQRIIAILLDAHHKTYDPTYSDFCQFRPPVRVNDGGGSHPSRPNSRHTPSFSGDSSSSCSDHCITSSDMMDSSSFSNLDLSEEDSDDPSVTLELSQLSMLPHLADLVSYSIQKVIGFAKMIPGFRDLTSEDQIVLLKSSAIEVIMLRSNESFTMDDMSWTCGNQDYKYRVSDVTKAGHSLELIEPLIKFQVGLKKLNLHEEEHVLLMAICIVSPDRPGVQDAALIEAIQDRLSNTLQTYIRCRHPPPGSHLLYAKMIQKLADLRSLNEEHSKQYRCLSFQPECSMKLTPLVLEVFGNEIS

Compound	activation
OCc1ccccc1O	0.768%
Cc1c(C(=O)NCCO)[n+](=O)c2ccccc2n1[O-]	-14.7%
O=S(=O)(O)C(F)(F)F	5.04%
CCOc1ccc(NC(N)=O)cc1	10.8%
NC/C=C/C(=O)O	4.48%
CCCCCCCCCC#N	6.72%
CCCCC(=O)O[C@]1(C(=O)CO)[C@H](C)C[C@H]2[C@@H]3CCC4=CC(=O)C=C[C@]4(C)[C@@]3(F)[C@@H](O)C[C@@]21C	12.8%
CCCCc1ccc2nc(NC(=O)OC)[nH]c2c1	-12.7%
O=C(O)c1ccccc1Nc1cc(Cl)ccc1C(=O)O	-17.7% [at 29.5 µM]
CN(CCCN1c2ccccc2CCc2ccccc21)CC(=O)c1ccc(Cl)cc1	-7.46%
CCNCCO	4.05%
CCCCNc1ccc(C(=O)OCCN(CC)CC)cc1	14.3%
CCOC(=O)NCCC[Si](OCC)(OCC)OCC	8.41%
Cc1ccc([N+](=O)[O-])c(N)c1	-9.18%
N#Cc1ccc(C(c2ccc(C#N)cc2)n2cncn2)cc1	-5.24%
O=C1CCC(C2CCCCC2)CC1	-13.8%

Compound	activation
NC(=O)NS(=O)(=O)c1ccc(Cl)cc1	-0.731%
CCCCCCCCOC(=O)CCCCCCCCC(=O)OCCCCCCCC	4%
OCCN(CCO)c1ccccc1	4.35%
OCC(CBr)(CBr)CBr	-1.35%
CCCNC(C)C(=O)Nc1c(C)csc1C(=O)OC (stereo not drawn)	1.25%
CC1=C(O)C(=O)OC1C (stereo not drawn)	11.9%
O=C1CCCc2ccccc21	-1.21% [at 81.1 µM]
COC(C)CCO (stereo not drawn)	-2.15%
CCCc1c2oc(C(=O)O)cc(=O)c2cc2c(=O)cc(C(=O)O)n(CC)c12	-11.1%
CN1CCN(c2c(F)cc3c(=O)c(C(=O)O)cn(CCF)c3c2F)CC1	-1.93%
CC(C)Nc1nc(N)nc(Cl)n1	-3.35%
CC(=O)N[C@@H](CC(C)C)C(=O)O	1.05%
CCCS(=O)c1ccc2nc(NC(=O)OC)[nH]c2c1 (stereo not drawn)	0.466%
COc1cc(Cl)ccc1Cl	-2.1% [at 81.1 µM]
O=C1N(c2ccccc2)c2ccccc2C1(Cc1ccncc1)Cc1ccncc1	5.35%
C1CCOC1	-2.18% [at 81.1 µM]

Biological target: Vitamin D3 receptor (Homo sapiens) (UniProt P11473)
Assay: qHTS assay to identify small molecule antagonists of the vitamin D receptor (VDR) signaling pathway (AID 743223; active = well fitted inhibition curve with a large enough effect in the signal ratio in the repeat runs, not every such curve was filed as active; the % refers to the signal ratio)
Details: VDR-UAS-bla HEK293T, beta-lactamase FRET ratio, 16 h; series mostly up to 61 µM; activity change, negative = inhibition: at the top concentration
Procedure, shortened: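 Beta-lactamase activity in VDR-bla cells is measured by FRET substrate fluorescence (2 h, room temperature) after cells spend 16 h at 37C with test compound and 3 nM final 1alpha,25-dihydroxyvitamin D3.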

Compound	activity change, negative = inhibition
OCc1ccccc1O	0.879%
Cc1c(C(=O)NCCO)[n+](=O)c2ccccc2n1[O-]	-0.793%
O=S(=O)(O)C(F)(F)F	8.69%
NC/C=C/C(=O)O	-6.98%
CCCCC(=O)O[C@]1(C(=O)CO)[C@H](C)C[C@H]2[C@@H]3CCC4=CC(=O)C=C[C@]4(C)[C@@]3(F)[C@@H](O)C[C@@]21C	2.73%
O=C(O)c1ccccc1Nc1cc(Cl)ccc1C(=O)O	-6.33% [at 28.5 µM]
CCCCCOc1ccc(C2SC(=O)NC2=O)cc1OCC (stereo not drawn)	26.3%
CC(C)CC(=O)OCc1ccccc1	-14.3%
CC/C=C\CCOC(=O)C(C)C	2.78%
CN(CCCN1c2ccccc2CCc2ccccc21)CC(=O)c1ccc(Cl)cc1	-6.88%
Cc1ccc([N+](=O)[O-])c(N)c1	-6.82%
N#Cc1ccc(C(c2ccc(C#N)cc2)n2cncn2)cc1	-15.2%
O=C1CCC(C2CCCCC2)CC1	-4.42%
NC(=O)NS(=O)(=O)c1ccc(Cl)cc1	-0.86%
CCCCCCCCOC(=O)CCCCCCCCC(=O)OCCCCCCCC	1.4%
OCCN(CCO)c1ccccc1	-7.71%
CCCNC(C)C(=O)Nc1c(C)csc1C(=O)OC (stereo not drawn)	0.919%
CC1=C(O)C(=O)OC1C (stereo not drawn)	-1.87%
O=C1CCCc2ccccc21	6.25% [at 78.8 µM]
COC(C)CCO (stereo not drawn)	3.52%
CCCc1c2oc(C(=O)O)cc(=O)c2cc2c(=O)cc(C(=O)O)n(CC)c12	0.777%
CN1CCN(c2c(F)cc3c(=O)c(C(=O)O)cn(CCF)c3c2F)CC1	6.91%
CC(C)Nc1nc(N)nc(Cl)n1	-0.636%
CC(=O)N[C@@H](CC(C)C)C(=O)O	0.885%
COc1cc(Cl)ccc1Cl	14.5% [at 78.8 µM]
C1CCOC1	18.5% [at 78.8 µM]
